# Source: PubChem BioAssay AID504909 (Southern Research Specialized Biocontainment Screening …, 2011)
# Results with a measured potency or affinity are listed apart. Calls of active or inactive are those of the source. The rule behind the calls is not given here.
# Experiment: Vero cell cytotoxicity, dose response, cytotoxicity control for M. tuberculosis growth inhibitor project, Vero cells, purified and synthesized compounds, set 5 (AID 504909)
# Details: series mostly up to 100 µM; viability: at the top concentration
row,SMILES,viability
1,COc1cccc(NC(=O)CSc2nc3c(c(=O)[nH]2)CCC3)c1,93.6% (inactive)
2,O=C(CSc1nc2ccccc2c(=O)[nH]1)NCc1ccc(Cl)cc1,82.8% (inactive)
3,CC1CCN(C(=O)C2CCN(c3nnc(-n4cccc4)s3)CC2)CC1,94.8% (inactive)
4,NC(=O)c1cnccn1,97.8% (inactive)
5,O=C(CSc1nccc(=O)[nH]1)NC1CCCCC1,94.8% (inactive)
6,CC(C)CCNC(=O)CSc1nc2ccccc2c(=O)[nH]1,99.5% (inactive)
7,O=C(CSc1nc2c(c(=O)[nH]1)CCC2)NC1CCCCC1,96.3% (inactive)
8,Cc1nc(SCC(=O)NCCC(C)C)[nH]c(=O)c1C,93.5% (inactive)
9,Cc1cnc(SCC(=O)NC2CCCCC2)[nH]c1=O,97.2% (inactive)
10,Cn1c(SCC(=O)NC2CCCCC2)nc2ccccc2c1=O,110% (inactive)
11,O=C(CSc1ncccn1)NC1CCCCC1,96.3% (inactive)
12,Cc1cc(=O)[nH]c(=S)[nH]1,104% (inactive)
13,NNC(=O)c1ccncc1,107% (inactive)
14,CNC(=O)CSc1nc2ccccc2c(=O)[nH]1,92.2% (inactive)
15,CC(C)NC(=O)CSc1nc2ccccc2c(=O)[nH]1,93.3% (inactive)
16,O=C(CSc1nc2ccccc2c(=O)[nH]1)N1CCOCC1,99.1% (inactive)
17,CCOC1OC(=O)C(Cl)=C1Nc1ccccc1C (configuration not stated),103% (inactive)
18,CCSc1nc(C)c(C)c(=O)[nH]1,100% (inactive)
19,Cc1nc(SCc2ccccc2Cl)[nH]c(=O)c1C,104% (inactive)
20,CC(Sc1nc2ccccc2c(=O)[nH]1)C(=O)NC1CCCCC1 (configuration not stated),99.7% (inactive)
21,Cc1ccc(NC(=O)COC(=O)CCc2c[nH]c3ccccc23)cc1[N+](=O)[O-],102% (inactive)
22,CC[N+](C)(CC)CCCCOc1ccc2c(c1)C(=O)c1cc(OCCCC[N+](C)(CC)CC)ccc1-2,90.1% (inactive)
23,NC(=O)CSc1nc2ccccc2c(=O)[nH]1,97.1% (inactive)
24,CCC(Sc1nc2ccccc2c(=O)[nH]1)C(=O)NC1CCCCC1 (configuration not stated),99.5% (inactive)
25,Nc1cc(=O)[nH]c(SCC(=O)NC2CCCCC2)n1,89.7% (inactive)
26,CN1CCC(NC(=O)CSc2nc3ccccc3c(=O)[nH]2)CC1,102% (inactive)
27,Cc1cccc(/C=C/C(=O)c2ccc([N+](=O)[O-])o2)c1,106% (inactive)
